In PubChem BioAssay AID588855 (National Center for Advancing Translational Sciences (NCATS), 2011):
The campaign covered roughly 410,000 compounds. About 5,000 (1.2%) were called active. About 13% were inconclusive and are not listed. The call rests on the fitted dose curve; in most records, active means well fitted inhibition curve with a large enough effect; inconclusive means small, poorly fitted or top-dose-only effect; inactive means no such curve, though single readings can be large or run the other way. The list comes from a sample in which actives are over-represented; it also holds similar structures and randomly drawn compounds. A call without a number means that no potency is given here.
Potency means the concentration at half of the fitted maximal effect.

Assay: qHTS for Inhibitors of TGF-b; further: nearly all actives have a fitted effect of over 65% in size
Details: HepG2 CAGA-GFP TGF-b/SMAD3 reporter, GFP fluorescence, 18 h, TGF-beta stimulated, 500 pg/mL final; series mostly up to 46.1 µM
Outline: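 Inhibition was scored as loss of TGF-beta-induced (500 pg/mL final, 18 hours, 37 degrees C) GFP in HEPG2 cells carrying a CAGA-GFP reporter, in DMEM with 1% FBS. Well GFP was summed per cell; Activity was normalised to unstimulated and stimulated DMSO wells, then concentration-response fitting.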
With `Cc1ccccc1CCNC(=O)C1CCN(c2nc3ccccc3nc2C(F)(F)F)CC1` the Potency was “inactive”. With `Cc1cccc(NC(=S)NCCN(C2CCCCC2)C2CCCC2)c1` the Potency was 17.8 µM (active). For `CCCCN(CC)CCCNC(=O)c1nn(C)c2c1CSc1ccccc1-2`, the Potency was “inactive”. With `COc1ccccc1NC(=S)NC(=O)C(C)C` the Potency was “inactive”. For `COc1cc(/C=C2\Oc3ccc(C#Cc4ccc(O)cc4)cc3C2=O)cc(OC)c1`, the Potency was 7.08 µM (active). With `CC(C)CC(=O)Nc1nnc(S(=O)(=O)N(C)c2ccc(Cl)cc2)s1` the Potency was “inactive”. With `COc1cccc(CNC(=O)c2cccnc2Sc2ccc(Cl)cc2)c1` the Potency was “inactive”. In the case of `Cc1ccc(CCNC(=O)Cn2c(-c3cccs3)cc3cc(F)ccc32)cc1`, the Potency is reported as “inactive”. With `Oc1ccc(Br)cc1/C=N/Nc1ccccn1` the Potency was 0.562 µM (active). For `CCCc1cc(C(=O)Nc2ccc(Cl)cn2)cs1`, the Potency was “inactive”. With `CCC(=O)Nc1ccc(C)cc1-c1nc2ccccc2n(Cc2ccccc2)c1=O` the Potency was “inactive”. With `CC(Nc1nc(N2CCN(CCO)CC2)nc2ccccc12)c1ccccc1` (stereo not given) the Potency was “inactive”. For `Cc1ccccc1S(=O)(=O)NC(=O)C1(C)CCN1C(=O)Cc1ccc(Cl)cc1Cl` (stereo not given), the Potency was “inactive”. For `Cc1ccc(C)c(Nc2nnc(-c3ccc(C)c(S(=O)(=O)N4CCCCC4)c3)c3ccccc23)c1`, the Potency was “inactive”. In the case of `Cc1ccc(C2C=C(c3ccc(Cl)cc3)Nc3nc(NC(=O)CCC(=O)O)nn32)cc1` (stereo not given), the Potency is reported as “inactive”. For `COc1ccc(/C=C/c2nnc(NC(=O)C(C)C)s2)cc1`, the Potency was “inactive”. In the case of `COc1cc(CN(C(=O)c2ccccc2Br)c2ccccn2)cc(OC)c1OC`, the Potency is reported as “inactive”. For `COc1ccccc1NC(=O)c1oc2ccccc2c1NC(=O)COc1ccccc1OC`, the Potency was “inactive”. For `COc1ccccc1N1CCN(c2ncnc3onc(-c4ccc(F)cc4)c23)CC1`, the Potency was “inactive”. In the case of `CCCC12CN3CC(CCC)(CN(C1)C3c1c[nH]c3ccc(OC)cc13)C2=O` (stereo not given), the Potency is reported as “inactive”. In the case of `Cc1ccc(S(=O)(=O)c2nnn3c2nc(N2CCN(c4ccccc4F)CC2)c2cc(Cl)ccc23)cc1C`, the Potency is reported as “inactive”. In the case of `Cc1noc(C)c1COc1ccc(C(=O)NCCOc2ccccc2)cc1`, the Potency is reported as “inactive”. With `Cc1ccnc(NC(=O)C2CCN(S(=O)(=O)c3c(C)c(C)cc(C)c3C)CC2)c1` the Potency was 11.2 µM (active). In the case of `Cc1nc2c(OCC(=O)C(C)(C)C)cccn2c1N(C)Cc1cccs1`, the Potency is reported as “inactive”. In the case of `Fc1ccc(Nc2nc(SCc3ccccc3Cl)nc3ccccc23)cc1`, the Potency is reported as 17.8 µM (active).
